Reference: the GenesisPotency data set
Screen size: about 110 compounds; fewer than 10 were called active.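 Rule for the calls: active = EC50 at or below 33 microM; inactive = the rest.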 The list is a sample of the results. Measured potencies and affinities stand elsewhere.

The compounds below were run against Ammonium transporter MEP2, Saccharomyces cerevisiae (strain ATCC 204508 / S288c) (UniProt P41948) (assay: MEP2-GFP expression modulation in yeast, dose response, flow cytometry, KU SAR set, S. cerevisiae (AID 488801)).
Chain of Ammonium transporter MEP2, Saccharomyces cerevisiae (strain ATCC 204508 / S288c) (P41948 whole entry): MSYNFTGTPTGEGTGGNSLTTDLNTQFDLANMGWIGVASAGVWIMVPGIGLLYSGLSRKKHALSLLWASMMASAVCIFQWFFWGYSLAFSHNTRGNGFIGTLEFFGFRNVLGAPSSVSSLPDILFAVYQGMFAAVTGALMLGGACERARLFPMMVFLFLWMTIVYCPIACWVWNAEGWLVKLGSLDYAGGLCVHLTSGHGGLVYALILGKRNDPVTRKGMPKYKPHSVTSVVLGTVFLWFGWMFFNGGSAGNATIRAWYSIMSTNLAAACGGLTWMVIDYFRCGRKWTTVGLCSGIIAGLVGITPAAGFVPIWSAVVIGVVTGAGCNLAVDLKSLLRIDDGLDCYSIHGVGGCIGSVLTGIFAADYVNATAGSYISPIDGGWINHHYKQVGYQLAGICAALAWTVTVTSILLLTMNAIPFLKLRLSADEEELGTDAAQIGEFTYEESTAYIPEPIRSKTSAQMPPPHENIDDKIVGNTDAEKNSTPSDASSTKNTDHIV

outcome, inactive:
O=[N+]([O-])c1ccc(O)c2ncccc12, CC(C)(C)c1ccc(NC(=O)COC(=O)c2ccc([N+](=O)[O-])s2)cc1, Nc1nc(NCc2ccco2)nc(Nc2cccc(F)c2)c1[N+](=O)[O-], CC(C)(C)C(=O)NC(=S)NNC(=O)c1ccc(-c2ccccc2)cc1, CNc1nc(N)c([N+](=O)[O-])c(Nc2cc(OC)ccc2OC)n1, Nc1nc(Nc2ccccc2F)nc(Nc2cccc(F)c2)c1[N+](=O)[O-], CCC(C)Nc1nc(N)c([N+](=O)[O-])c(Nc2cccc(F)c2)n1 (stereo not drawn), CNc1nc(N)c([N+](=O)[O-])c(NCc2ccccc2)n1, O=C(CCc1ccccc1)NNC(=S)NC(=O)c1ccccc1, CC(Oc1ccc(Cl)cc1)C(=O)NNC(=S)NC(=O)c1ccco1 (stereo not drawn), O=[N+]([O-])c1cc(O)c2ncccc2c1, Cc1ccc2nc(Cl)c3nnnn3c2c1, Cc1nn2c(-c3ccncc3)nnc2c2ccccc12
